Holding throughout (experiment): PBM; 200 nM protein, PBS
What all share (conditions): dsDNA, one strand shown

In experiment [1] the target is T1, SIX6 (Homo sapiens, UniProt O95475 114-200, L167I).
T1 sequence: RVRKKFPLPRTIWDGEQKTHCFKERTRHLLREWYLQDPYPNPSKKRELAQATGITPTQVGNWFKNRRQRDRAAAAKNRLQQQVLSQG

Experiment [2] deals with T2, SIX6 (Homo sapiens, UniProt O95475 114-200, L143V).
T2 sequence: T1 sequence with L30V, I54L

Experiment [3] deals with T3, SIX6 (Homo sapiens, UniProt O95475 114-200, H141N).
T3 sequence: T1 sequence with H28N, I54L

Experiment [4] deals with T4, SIX6 (Homo sapiens, UniProt O95475 114-200, T165P).
T4 sequence: T1 sequence with T52P, I54L

The target of experiment [5] is T5, SIX6 (Homo sapiens, UniProt O95475 114-200, L167M).
T5 sequence: T1 sequence with I54M

Experiment [6] deals with T6, SIX6 (Homo sapiens, UniProt O95475 114-200, L143M).
T6 sequence: T1 sequence with L30M, I54L

In experiment [7] the target is T7, SIX6 (Homo sapiens, UniProt O95475 114-200, L143I).
T7 sequence: T1 sequence with L30I, I54L

Experiment [8] has as its target T8, SIX6 (Homo sapiens, UniProt O95475 114-200, T165G).
T8 sequence: T1 sequence with T52G, I54L

Experiment [9] deals with T9, SIX6 (Homo sapiens, UniProt O95475 114-200, T139Q).
T9 sequence: T1 sequence with T26Q, I54L

The target of experiment [10] is T10, SIX6 (Homo sapiens, UniProt O95475 114-200, T165A).
T10 sequence: T1 sequence with T52A, I54L

In experiment [11] the target is T11, SIX6 (Homo sapiens, UniProt O95475 114-200, L167V).
T11 sequence: T1 sequence with I54V

The target in experiment [12] is T12, SIX6 (Homo sapiens, UniProt O95475 114-200).
T12 sequence: T1 sequence with I54L

Experiment [13] has as its target T13, SIX6 (Homo sapiens, UniProt O95475 114-200, T165I).
T13 sequence: T1 sequence with T52I, I54L

Changes are numbered by the printed parent chain.

This passage reports binding signal results from PMC11006913.

As to ACGATATC, the binding signal in the experiment with SIX6 [1] was 11.1 upbm affinity estimate (log intensity, higher = more binding, comparable within an allelic series); with SIX6 [2] it was 10.2 upbm affinity estimate (log intensity, higher = more binding, comparable within an allelic series); with SIX6 [3], 11.1 upbm affinity estimate (log intensity, higher = more binding, comparable within an allelic series); with SIX6 [4] it was 9.76 upbm affinity estimate (log intensity, higher = more binding, comparable within an allelic series); with SIX6 [5], 10.6 upbm affinity estimate (log intensity, higher = more binding, comparable within an allelic series); with SIX6 [6], 11 upbm affinity estimate (log intensity, higher = more binding, comparable within an allelic series). For the same sequence, the binding signal in the experiment with SIX6 [7] is 10.3 upbm affinity estimate (log intensity, higher = more binding, comparable within an allelic series); with SIX6 [8], 11.3 upbm affinity estimate (log intensity, higher = more binding, comparable within an allelic series); with SIX6 [9], 11.2 upbm affinity estimate (log intensity, higher = more binding, comparable within an allelic series); with SIX6 [10] it was 11 upbm affinity estimate (log intensity, higher = more binding, comparable within an allelic series); in the experiment with SIX6 [11], 10.9 upbm affinity estimate (log intensity, higher = more binding, comparable within an allelic series); with SIX6 [12], 10.9 upbm affinity estimate (log intensity, higher = more binding, comparable within an allelic series). Moreover, the binding signal with SIX6 [13] was 10.8 upbm affinity estimate (log intensity, higher = more binding, comparable within an allelic series).

As for ATACACCA, the binding signal with SIX6 [1] was 10.4 upbm affinity estimate (log intensity, higher = more binding, comparable within an allelic series); with SIX6 [2] it was 10.1 upbm affinity estimate (log intensity, higher = more binding, comparable within an allelic series); with SIX6 [3], 10.6 upbm affinity estimate (log intensity, higher = more binding, comparable within an allelic series); with SIX6 [4] it was 9.67 upbm affinity estimate (log intensity, higher = more binding, comparable within an allelic series); with SIX6 [5], 10.2 upbm affinity estimate (log intensity, higher = more binding, comparable within an allelic series); with SIX6 [6] it was 10.4 upbm affinity estimate (log intensity, higher = more binding, comparable within an allelic series). Further, the binding signal was 10.2 upbm affinity estimate (log intensity, higher = more binding, comparable within an allelic series) in the experiment with SIX6 [7]; 10.8 upbm affinity estimate (log intensity, higher = more binding, comparable within an allelic series) with SIX6 [8]; 10.8 upbm affinity estimate (log intensity, higher = more binding, comparable within an allelic series) with SIX6 [9]; 10.6 upbm affinity estimate (log intensity, higher = more binding, comparable within an allelic series) with SIX6 [10]; 10.2 upbm affinity estimate (log intensity, higher = more binding, comparable within an allelic series) with SIX6 [11]; 10.5 upbm affinity estimate (log intensity, higher = more binding, comparable within an allelic series) in the experiment with SIX6 [12]. For the same sequence, the binding signal with SIX6 [13] was 10.5 upbm affinity estimate (log intensity, higher = more binding, comparable within an allelic series).

With CAGCTGGC, the binding signal is 8.7 upbm affinity estimate (log intensity, higher = more binding, comparable within an allelic series) with SIX6 [1]; 8.78 upbm affinity estimate (log intensity, higher = more binding, comparable within an allelic series) with SIX6 [2]; 8.72 upbm affinity estimate (log intensity, higher = more binding, comparable within an allelic series) in the experiment with SIX6 [3]; 8.91 upbm affinity estimate (log intensity, higher = more binding, comparable within an allelic series) in the experiment with SIX6 [4]; 8.72 upbm affinity estimate (log intensity, higher = more binding, comparable within an allelic series) with SIX6 [5]; 8.61 upbm affinity estimate (log intensity, higher = more binding, comparable within an allelic series) with SIX6 [6]. The binding signal with SIX6 [7] was 8.88 upbm affinity estimate (log intensity, higher = more binding, comparable within an allelic series); with SIX6 [8], 8.8 upbm affinity estimate (log intensity, higher = more binding, comparable within an allelic series); in the experiment with SIX6 [9] it was 8.91 upbm affinity estimate (log intensity, higher = more binding, comparable within an allelic series); with SIX6 [10] it was 8.79 upbm affinity estimate (log intensity, higher = more binding, comparable within an allelic series); in the experiment with SIX6 [11] it was 8.84 upbm affinity estimate (log intensity, higher = more binding, comparable within an allelic series); in the experiment with SIX6 [12], 8.73 upbm affinity estimate (log intensity, higher = more binding, comparable within an allelic series). Besides, the binding signal with SIX6 [13] is 8.69 upbm affinity estimate (log intensity, higher = more binding, comparable within an allelic series).

In the case of CTATATCA, the binding signal in the experiment with SIX6 [1] is 11.2 upbm affinity estimate (log intensity, higher = more binding, comparable within an allelic series); with SIX6 [2], 10.4 upbm affinity estimate (log intensity, higher = more binding, comparable within an allelic series); with SIX6 [3] it was 11.2 upbm affinity estimate (log intensity, higher = more binding, comparable within an allelic series); with SIX6 [4], 9.95 upbm affinity estimate (log intensity, higher = more binding, comparable within an allelic series); with SIX6 [5], 10.7 upbm affinity estimate (log intensity, higher = more binding, comparable within an allelic series); with SIX6 [6], 11 upbm affinity estimate (log intensity, higher = more binding, comparable within an allelic series). Further, the binding signal in the experiment with SIX6 [7] was 10.4 upbm affinity estimate (log intensity, higher = more binding, comparable within an allelic series); with SIX6 [8] it was 11.1 upbm affinity estimate (log intensity, higher = more binding, comparable within an allelic series); with SIX6 [9], 11.1 upbm affinity estimate (log intensity, higher = more binding, comparable within an allelic series); in the experiment with SIX6 [10] it was 11 upbm affinity estimate (log intensity, higher = more binding, comparable within an allelic series); with SIX6 [11], 10.9 upbm affinity estimate (log intensity, higher = more binding, comparable within an allelic series); with SIX6 [12], 10.9 upbm affinity estimate (log intensity, higher = more binding, comparable within an allelic series). In the experiment with SIX6 [13], the binding signal was 11.1 upbm affinity estimate (log intensity, higher = more binding, comparable within an allelic series).

Turning to CGATATCC, the binding signal with SIX6 [1] was 11.1 upbm affinity estimate (log intensity, higher = more binding, comparable within an allelic series); with SIX6 [2], 10.2 upbm affinity estimate (log intensity, higher = more binding, comparable within an allelic series); with SIX6 [3], 11.1 upbm affinity estimate (log intensity, higher = more binding, comparable within an allelic series); with SIX6 [4] it was 9.62 upbm affinity estimate (log intensity, higher = more binding, comparable within an allelic series); in the experiment with SIX6 [5] it was 10.6 upbm affinity estimate (log intensity, higher = more binding, comparable within an allelic series); with SIX6 [6], 10.9 upbm affinity estimate (log intensity, higher = more binding, comparable within an allelic series). In addition, the binding signal in the experiment with SIX6 [7] is 10.3 upbm affinity estimate (log intensity, higher = more binding, comparable within an allelic series); with SIX6 [8], 11.1 upbm affinity estimate (log intensity, higher = more binding, comparable within an allelic series); with SIX6 [9], 11.2 upbm affinity estimate (log intensity, higher = more binding, comparable within an allelic series); with SIX6 [10], 11 upbm affinity estimate (log intensity, higher = more binding, comparable within an allelic series); with SIX6 [11], 10.9 upbm affinity estimate (log intensity, higher = more binding, comparable within an allelic series); with SIX6 [12], 11 upbm affinity estimate (log intensity, higher = more binding, comparable within an allelic series). Besides, the binding signal with SIX6 [13] is 10.9 upbm affinity estimate (log intensity, higher = more binding, comparable within an allelic series).
